Results published in the supplement of paper PMC7261846.
Structures can show the parent of a compound that is named as a salt. ± gives the uncertainty stated by the source.

Test system: Candida albicans SNY425 biofilm
Test: biofilm OD600 with compound plus antifungal (OD600 (absorbance)); higher = more biofilm remaining
[1] = assay detail: disruption of 24-h mature biofilm (compound + antifungal for a second 24 h)
[2] = assay detail: sustained inhibition (compound + antifungal during 90-min adherence and 24-h growth)

| Compound | biofilm OD600 [1] | biofilm OD600 [2] |
| --- | --- | --- |
| CCC(C)[C@H](NS(=O)(=O)c1cccc2ccccc12)C(=O)N[C@H](C=O)Cc1c[nH]c2ccccc12 (stereo partly specified) + OC(Cn1cncn1)(Cn1cncn1)c1ccc(F)cc1F [fluconazole] (first compound 12.5 µM) | 0.249 ± 0.0046 | 0.14 ± 0.0069 |
| CC(C)CC(=O)N[C@H](C(=O)N[C@H](C(=O)N[C@@H](CC(C)C)[C@@H](O)CC(=O)N[C@@H](C)C(=O)N[C@@H](CC(C)C)[C@@H](O)CC(=O)O)C(C)C)C(C)C [Pepstatin A] + CC[C@H](C)C[C@H](C)CCCCCCCCC(=O)N[C@H]1C[C@@H](O)[C@@H](NCCN)NC(=O)[C@@H]2[C@@H](O)CCN2C(=O)[C@H]([C@H](O)CCN)NC(=O)[C@H]([C@H](O)[C@@H](O)c2ccc(O)cc2)NC(=O)[C@@H]2C[C@@H](O)CN2C(=O)[C@H]([C@@H](C)O)NC1=O [caspofungin] (first compound 12.5 µM) | 0.264 ± 0.01 | 0.18 ± 0.013 |
| CC[C@H](C)[C@H](N)C(=O)N1CCSC1 [P32/98 hemifumarate salt] + C[C@@H]1[C@H](O)[C@@H](C)/C=C/C=C/C=C/C=C/C=C/C=C/C=C/[C@H](O[C@@H]2O[C@H](C)[C@@H](O)[C@H](N)[C@@H]2O)C[C@@H]2O[C@](O)(C[C@@H](O)C[C@@H](O)[C@H](O)CC[C@@H](O)C[C@@H](O)CC(=O)O[C@H]1C)C[C@H](O)[C@H]2C(=O)O [amphotericin B] (first compound 12.5 µM) | 0.259 ± 0.014 | 0.181 ± 0.0051 |
| CC(NC(=O)C(Cc1ccccc1)NC(=O)OCc1ccccc1)C(=O)CF (stereo unspecified) + OC(Cn1cncn1)(Cn1cncn1)c1ccc(F)cc1F [fluconazole] (first compound 12.5 µM) | 0.287 ± 0.011 | 0.119 ± 0.0049 |
| CC(C)CN(C[C@@H](O)[C@H](Cc1ccccc1)NC(=O)O[C@H]1CCOC1)S(=O)(=O)c1ccc(N)cc1 [amprenavir] + OC(Cn1cncn1)(Cn1cncn1)c1ccc(F)cc1F [fluconazole] (first compound 12.5 µM) | 0.264 ± 0.0069 | 0.16 ± 0.011 |
| CC1CNc2c(cccc2S(=O)(=O)N[C@@H](CCCNC(=N)N)C(=O)N2CC[C@@H](C)C[C@@H]2C(=O)O)C1 (stereo partly specified) [Argatroban] + C[C@@H]1[C@H](O)[C@@H](C)/C=C/C=C/C=C/C=C/C=C/C=C/C=C/[C@H](O[C@@H]2O[C@H](C)[C@@H](O)[C@H](N)[C@@H]2O)C[C@@H]2O[C@](O)(C[C@@H](O)C[C@@H](O)[C@H](O)CC[C@@H](O)C[C@@H](O)CC(=O)O[C@H]1C)C[C@H](O)[C@H]2C(=O)O [amphotericin B] (first compound 12.5 µM) | 0.3 ± 0.018 | 0.191 ± 0.0048 |
| CCN1C(=O)C=CC1=O [N-Ethylmaleimide] + C[C@@H]1[C@H](O)[C@@H](C)/C=C/C=C/C=C/C=C/C=C/C=C/C=C/[C@H](O[C@@H]2O[C@H](C)[C@@H](O)[C@H](N)[C@@H]2O)C[C@@H]2O[C@](O)(C[C@@H](O)C[C@@H](O)[C@H](O)CC[C@@H](O)C[C@@H](O)CC(=O)O[C@H]1C)C[C@H](O)[C@H]2C(=O)O [amphotericin B] (first compound 4 µM) | 0.304 ± 0.0086 | 0.189 ± 0.0049 |
| O=c1oc(Cl)c(Cl)c2ccccc12 [3,4-Dichloroisocoumarin] + OC(Cn1cncn1)(Cn1cncn1)c1ccc(F)cc1F [fluconazole] (first compound 12.5 µM) | 0.237 ± 0.011 | 0.154 ± 0.014 |
| CC(C)C[C@H](NC(=O)[C@H]1O[C@@H]1C(=O)O)C(=O)NCCCCN=C(N)N + CC[C@H](C)C[C@H](C)CCCCCCCCC(=O)N[C@H]1C[C@@H](O)[C@@H](NCCN)NC(=O)[C@@H]2[C@@H](O)CCN2C(=O)[C@H]([C@H](O)CCN)NC(=O)[C@H]([C@H](O)[C@@H](O)c2ccc(O)cc2)NC(=O)[C@@H]2C[C@@H](O)CN2C(=O)[C@H]([C@@H](C)O)NC1=O [caspofungin] (first compound 12.5 µM) | 0.261 ± 0.01 | 0.18 ± 0.008 |
| CCCCC[C@H](CC(=O)NO)C(=O)N[C@H](C(=O)N1CCC[C@H]1CO)C(C)C [Actinonin] + OC(Cn1cncn1)(Cn1cncn1)c1ccc(F)cc1F [fluconazole] (first compound 12.5 µM) | 0.267 ± 0.0099 | 0.145 ± 0.0085 |
| O=C(O)CNC(=O)C(CS)Cc1ccccc1 (racemic) [DL-Thiorphan] + CC[C@H](C)C[C@H](C)CCCCCCCCC(=O)N[C@H]1C[C@@H](O)[C@@H](NCCN)NC(=O)[C@@H]2[C@@H](O)CCN2C(=O)[C@H]([C@H](O)CCN)NC(=O)[C@H]([C@H](O)[C@@H](O)c2ccc(O)cc2)NC(=O)[C@@H]2C[C@@H](O)CN2C(=O)[C@H]([C@@H](C)O)NC1=O [caspofungin] (first compound 12.5 µM) | 0.262 ± 0.013 | 0.163 ± 0.0098 |
| C[C@H](CS)C(=O)N1CCC[C@H]1C(=O)O [Captopril] + OC(Cn1cncn1)(Cn1cncn1)c1ccc(F)cc1F [fluconazole] (first compound 12.5 µM) | 0.281 ± 0.0069 | 0.167 ± 0.01 |
| O=C[C@@H]1CCCN1C(=O)[C@@H]1CCCN1C(=O)OCc1ccccc1 [Z-Prolyl-prolinal] + C[C@@H]1[C@H](O)[C@@H](C)/C=C/C=C/C=C/C=C/C=C/C=C/C=C/[C@H](O[C@@H]2O[C@H](C)[C@@H](O)[C@H](N)[C@@H]2O)C[C@@H]2O[C@](O)(C[C@@H](O)C[C@@H](O)[C@H](O)CC[C@@H](O)C[C@@H](O)CC(=O)O[C@H]1C)C[C@H](O)[C@H]2C(=O)O [amphotericin B] (first compound 12.5 µM) | 0.262 ± 0.013 | 0.156 ± 0.0083 |
| CC(C)CCNC(=O)[C@H](CC(C)C)NC(=O)[C@H]1O[C@@H]1C(=O)O + OC(Cn1cncn1)(Cn1cncn1)c1ccc(F)cc1F [fluconazole] (first compound 12.5 µM) | 0.25 ± 0.0093 | 0.143 ± 0.008 |
| CCCCCCCCCC(=O)N[C@@H](CCCN=C(N)N)C(=O)N[C@H](C(=O)N[C@@H](CCCCN)C(=O)N[C@@H](CCCN=C(N)N)C(=O)CCl)C(C)C + OC(Cn1cncn1)(Cn1cncn1)c1ccc(F)cc1F [fluconazole] (first compound 4 µM) | 0.267 ± 0.0072 | 0.108 ± 0.005 |
| CCCC[C@@H](C=O)NC(=O)[C@H](CC(C)C)NC(=O)OCc1ccccc1 [Calpeptin] + OC(Cn1cncn1)(Cn1cncn1)c1ccc(F)cc1F [fluconazole] (first compound 12.5 µM) | 0.26 ± 0.0076 | 0.162 ± 0.01 |
| COC(=O)N[C@H](C(=O)N[C@@H](Cc1ccccc1)[C@@H](O)CN(Cc1ccc(-c2ccccn2)cc1)NC(=O)[C@@H](NC(=O)OC)C(C)(C)C)C(C)(C)C [atazanavir] + CC[C@H](C)C[C@H](C)CCCCCCCCC(=O)N[C@H]1C[C@@H](O)[C@@H](NCCN)NC(=O)[C@@H]2[C@@H](O)CCN2C(=O)[C@H]([C@H](O)CCN)NC(=O)[C@H]([C@H](O)[C@@H](O)c2ccc(O)cc2)NC(=O)[C@@H]2C[C@@H](O)CN2C(=O)[C@H]([C@@H](C)O)NC1=O [caspofungin] (first compound 12.5 µM) | 0.203 ± 0.0059 | 0.201 ± 0.013 |
| CCOC(=O)[C@H](CCc1ccccc1)N[C@@H](C)C(=O)N1CCC[C@H]1C(=O)O [Enalapril] + OC(Cn1cncn1)(Cn1cncn1)c1ccc(F)cc1F [fluconazole] (first compound 12.5 µM) | 0.258 ± 0.0055 | 0.157 ± 0.015 |
| C[C@H](CS)C(=O)N1CCC[C@H]1C(=O)O [Captopril] + CC[C@H](C)C[C@H](C)CCCCCCCCC(=O)N[C@H]1C[C@@H](O)[C@@H](NCCN)NC(=O)[C@@H]2[C@@H](O)CCN2C(=O)[C@H]([C@H](O)CCN)NC(=O)[C@H]([C@H](O)[C@@H](O)c2ccc(O)cc2)NC(=O)[C@@H]2C[C@@H](O)CN2C(=O)[C@H]([C@@H](C)O)NC1=O [caspofungin] (first compound 12.5 µM) | 0.286 ± 0.011 | 0.198 ± 0.0082 |
| Cc1cccc(C)c1OCC(=O)N[C@@H](Cc1ccccc1)[C@@H](O)C[C@H](Cc1ccccc1)NC(=O)[C@H](C(C)C)N1CCCNC1=O [lopinavir] + C[C@@H]1[C@H](O)[C@@H](C)/C=C/C=C/C=C/C=C/C=C/C=C/C=C/[C@H](O[C@@H]2O[C@H](C)[C@@H](O)[C@H](N)[C@@H]2O)C[C@@H]2O[C@](O)(C[C@@H](O)C[C@@H](O)[C@H](O)CC[C@@H](O)C[C@@H](O)CC(=O)O[C@H]1C)C[C@H](O)[C@H]2C(=O)O [amphotericin B] (first compound 12.5 µM) | 0.246 ± 0.0051 | 0.14 ± 0.015 |
| CCCC[C@@H](C=O)NC(=O)OC(C)(C)C + OC(Cn1cncn1)(Cn1cncn1)c1ccc(F)cc1F [fluconazole] (first compound 12.5 µM) | 0.243 ± 0.0054 | 0.117 ± 0.0068 |
| N=C(N)Nc1ccc(C(=O)Oc2ccc3cc(C(=N)N)ccc3c2)cc1 [Nafamostat mesylate] + CC[C@H](C)C[C@H](C)CCCCCCCCC(=O)N[C@H]1C[C@@H](O)[C@@H](NCCN)NC(=O)[C@@H]2[C@@H](O)CCN2C(=O)[C@H]([C@H](O)CCN)NC(=O)[C@H]([C@H](O)[C@@H](O)c2ccc(O)cc2)NC(=O)[C@@H]2C[C@@H](O)CN2C(=O)[C@H]([C@@H](C)O)NC1=O [caspofungin] (first compound 12.5 µM) | 0.25 ± 0.0081 | 0.162 ± 0.012 |
| O=C(NCCCCN1CCOCC1)c1cc2ccccc2o1 + C[C@@H]1[C@H](O)[C@@H](C)/C=C/C=C/C=C/C=C/C=C/C=C/C=C/[C@H](O[C@@H]2O[C@H](C)[C@@H](O)[C@H](N)[C@@H]2O)C[C@@H]2O[C@](O)(C[C@@H](O)C[C@@H](O)[C@H](O)CC[C@@H](O)C[C@@H](O)CC(=O)O[C@H]1C)C[C@H](O)[C@H]2C(=O)O [amphotericin B] (first compound 12.5 µM) | 0.262 ± 0.0087 | 0.216 ± 0.013 |
